Screening data as filed in PubChem BioAssay.
Rango release inh: inhibition of RanGTP-driven Rango-importin beta dissociation | O95149+P62826 | Biochemical FRET Rango-importin beta, RanGTP-induced dissociation | Potency, µM (titrated, usually from 46.1 µM), for inactives: top-dose activity change, negative = inhibition | 340,000 tested, 0.071% active; calls by dose curve; note: potency is the fitted concentration of half-maximal effect; % of control where 0% means no effect; nearly all actives have a fitted effect of over 45% in size
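Recombinant Rango FRET biosensor (EYFP–snurportin 1 IBB–cerulean CFP10) at 0.1 uM premixed with 0.25 uM importin beta in PBS, 1 mM DTT, 0.02% Tween-20, 0.1% BSA. Compound added 5 min; RanGTP-RCC1 (0.6 uM Ran, 2 mM GTP, 0.2 uM RCC1) then triggers release, read at 45 min.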
MBNL1-CUG inh: MBNL1-poly(CUG) RNA binding inhibition; Q9NR56; TR-FRET MBNL1-His/biotin-(CUG)12 binding, 665/545 ratio; 280,000 tested, 0.036% active; Potency, µM (titrated, usually from 57.5 µM), for inactives: at the highest dose activity change, negative = inhibition, actives largely listed as inhibitors; AID 2675; active = well fitted inhibition curve with a large enough effect in the signal ratio, with a control signal flat, not every such curve was filed as active; inconclusive = small, poorly fitted or top-dose-only effect, or effect the other way, or a change in a side signal; inactive = no such curve, though single readings can be large or run the other way; the % refers to the signal ratio; note: potency is the fitted concentration of half-maximal effect; % is set by controls: 0 for no effect and ±100 for the full control effect
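MBNL1-His + Biotin-(CUG)12, cpd titration 92 nM–58 uM; Tb anti-His Ab 0.055 ng/ul, SA-XL665 5 nM (final); 60 min RT; ratiometric 665/545 nm, Ex 340 nm; normalized to buffer and full-complex controls.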
ClpP mod: qHTS Assay for Activators of ClpP | ATP-dependent Clp protease proteolytic subunit (Bacillus subtilis (strain 168)), P80244 | purified B. subtilis ClpP, FRET peptide cleavage, 20 min | Potency, µM (highest dose often 57.5 µM), for inactives: top-dose activity change, negative = active | 340,000 tested, 1.9% active; active = well fitted falling curve with a large enough effect; inconclusive = small, poorly fitted or top-dose-only effect; inactive = no such curve, though single readings can be large or run the other way; note: potency is the fitted concentration of half-maximal effect; the source files actives as falling curves though it sought activators and does not explain the sign; nearly all actives have a fitted effect of over 65% in size
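Buffer: 100 mM Tris/HCl pH8, 100 mM KCl, 0.05% low protease BSA, 2.5% glycerol, 0.01% Tween-20. ClpP 10 microg/mL final; 20 min RT; delta FRET normalized to ADEP and DMSO controls.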
Rango complex inh: inhibitors of Rango-importin beta complex formation. Q14974. Rango CFP/YFP FRET sensor + importin beta, 45 min. Potency, µM (titrated, usually from 92.2 µM), for inactives: at the top dose inhibition of complex formation. 340,000 tested, 0.031% active; calls by dose curve;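 note: potency is the fitted concentration of half-maximal effect; 0% = DMSO wells and 100% = buffer wells lacking importin beta; nearly all actives have a fitted effect of over 15% in size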
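Inhibition scored from the CFP 486 nm/YFP 530 nm FRET ratio 45 min after adding 0.125 microM importin beta to 50 nM Rango biosensor preincubated 5 min with compound (room temperature, PBS with DTT, Tween-20, BSA). No-importin wells as positive control.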
CBFb RUNX1 block: blocks binding between human CBF-beta and RUNX1 | Q01196+Q13951 | AID 1477 | AlphaScreen CBFb-His/RUNX1-biotin binding, biochemical | Potency, µM (titrated, usually from 59.8 µM), without a hit: at the highest dose activity, negative = inhibition, most hits filed as inhibitors | 230,000 tested, under 10 active; note: % of control where 0% means no effect
Target sequence (Q01196 whole entry, looked up): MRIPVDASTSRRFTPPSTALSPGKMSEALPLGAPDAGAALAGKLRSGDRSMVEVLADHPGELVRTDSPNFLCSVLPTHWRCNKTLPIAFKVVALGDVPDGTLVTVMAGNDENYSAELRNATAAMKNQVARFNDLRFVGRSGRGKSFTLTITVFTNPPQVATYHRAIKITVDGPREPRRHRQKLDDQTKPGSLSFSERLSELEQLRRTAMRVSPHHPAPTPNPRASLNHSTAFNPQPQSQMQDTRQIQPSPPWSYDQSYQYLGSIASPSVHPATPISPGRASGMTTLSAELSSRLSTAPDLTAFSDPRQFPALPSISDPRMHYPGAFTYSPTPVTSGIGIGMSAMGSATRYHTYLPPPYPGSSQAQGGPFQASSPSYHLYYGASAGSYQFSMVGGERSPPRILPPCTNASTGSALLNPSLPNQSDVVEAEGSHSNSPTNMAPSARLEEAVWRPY
Target sequence (Q13951 whole entry, looked up): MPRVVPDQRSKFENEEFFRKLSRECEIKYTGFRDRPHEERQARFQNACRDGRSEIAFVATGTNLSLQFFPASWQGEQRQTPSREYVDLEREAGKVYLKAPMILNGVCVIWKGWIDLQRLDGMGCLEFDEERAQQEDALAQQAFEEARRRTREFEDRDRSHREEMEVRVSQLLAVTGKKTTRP
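Compounds were screened at multiple concentrations against a preformed CBF-beta(His)/RUNX1(biotin) complex (30 nM of each) for 15 min at room temperature, followed by 90 min with nickel and streptavidin beads and AlphaScreen reading.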
MBNL1 TRFRET: confirmation of inhibitors of human MBNL1-poly(CUG) RNA binding; TR-FRET MBNL1-His / biotin-(CUG)12 binding, 60 min; shares compounds with MBNL1-CUG inh; 140 tested, 50% active; Potency, µM (highest dose often 57.6 µM), without a hit: at the highest dose activity change, negative = inhibition, hits mostly inhibitors
MBNL1 AlphaScrn: blocks MBNL1 binding to (CUG)12 RNA in AlphaScreen | shares compounds with MBNL1-CUG inh | AlphaScreen MBNL1-His / biotin-(CUG)12 binding | Potency, µM (doses to about 57.7 µM), inactives show top-dose activity, negative = inhibition, most hits filed as inhibitors | 140 tested, 30% active | AID 493205
Menin-MLL HTRF: MBNL1-CUG RNA binding inhibitor counterscreen activity | shares compounds with MBNL1-CUG inh | His-Menin/biotin-MLL peptide TR-FRET counterscreen | Potency, µM (doses to about 57.6 µM), for the others: at the top dose activity, negative = inhibition, hits mostly inhibitors | 120 tested, 20% active | AID 651843
Numbers without * were called inactive; [ ] = another dose, or the depositor's remark. The full list was thinned out, with hits kept by preference. Unless noted, calls come from the whole dose curve; as a rule, active = well fitted curve in the direction sought with a large enough effect; inconclusive = small, poorly fitted or top-dose-only effect, or another doubt; inactive = no such curve, though single readings can be large; an effect the other way counts as inactive or inconclusive.

Screening CCCn1c(N)c(N(CCOC)C(=O)COC(=O)c2ccccc2NCCO)c(=O)[nH]c1=O returned Rango release inh 4.8%, ClpP mod inconclusive and Rango complex inh -1.9%.
Cc1cccc2nc(Cn3c(=O)n(-c4ccccc4)c(=O)c4c5c(sc43)CCC5)cc(=O)n12 was read as ClpP mod -1.9%.
For CCOc1ccc2[nH]c(=O)c(C(c3nnnn3Cc3ccco3)N3CCN(C)CC3)cc2c1 (stereo unspecified) the results were Rango release inh 0.9%, MBNL1-CUG inh inconclusive, Rango complex inh -0.3%, MBNL1 TRFRET -6.0%, MBNL1 AlphaScrn -9.6% and Menin-MLL HTRF 3.6%.
CCCN1C[C@H](CSC)C[C@@H]2c3cccc4[nH]cc(c34)C[C@H]21 was read as Rango release inh -8.4%, MBNL1-CUG inh inconclusive, ClpP mod -4.9%, Rango complex inh inconclusive, CBFb RUNX1 block -0.8%, MBNL1 TRFRET inconclusive and MBNL1 AlphaScrn -41.9%.
For O=S1(=O)CC(O)C(N2CCC(c3ccccc3)CC2)C1 (stereo unspecified) the results were Rango release inh -1.1%, MBNL1-CUG inh -5.5%, ClpP mod -3.1%, Rango complex inh -0.3% and CBFb RUNX1 block 5.7%.
`O=C1c2ccccc2C(=O)C12OC2c1cccc2ccccc12` (stereo unspecified) gave Rango release inh 17.0%, MBNL1-CUG inh 25.1µM*, Rango complex inh 4.6%, CBFb RUNX1 block 5.1%, MBNL1 TRFRET -22.4%, MBNL1 AlphaScrn inconclusive and Menin-MLL HTRF 7.3%.
`CN1C[C@H](C(=O)N[C@]2(C)O[C@]3(O)[C@H]4CCCN4C(=O)[C@H](Cc4ccccc4)N3C2=O)C[C@H]2c3cccc4[nH]cc(c34)C[C@@H]21` gave CBFb RUNX1 block -11.6%[21.7 µM].
Screening O=C1Cc2ccccc2C(=O)N1Cc1ccccc1 returned Rango release inh 3.8%, MBNL1-CUG inh 25.1µM*, ClpP mod -2.0%, Rango complex inh 0.4%, CBFb RUNX1 block 5.3%, MBNL1 TRFRET -9.5%, MBNL1 AlphaScrn inconclusive and Menin-MLL HTRF 2.9%.
For CC(C)OC(=O)CSc1nnc(-c2cnccn2)n1C the results were Rango release inh -14.5%, MBNL1-CUG inh 39.8µM*, ClpP mod -1.8%, Rango complex inh 8.6%, CBFb RUNX1 block -1.5%, MBNL1 TRFRET inconclusive, MBNL1 AlphaScrn -9.6% and Menin-MLL HTRF 0.4%.
`CCOC(=O)CCCCC(=O)c1[nH]c(=O)[nH]c1Cn1ccnc1` gave Rango release inh -1.6%, MBNL1-CUG inh 39.8µM*, ClpP mod 1.3%, Rango complex inh 0.6%, CBFb RUNX1 block 2.8%, MBNL1 TRFRET 41.1µM*, MBNL1 AlphaScrn inconclusive and Menin-MLL HTRF -2.7%.
`Cc1ccc(S(=O)(=O)N2CCCN(c3nc(-c4cccs4)nc4ccccc34)CC2)cc1` gave ClpP mod -10.8%.
O=C(NCCCN1CCCCCC1)C(c1ccccc1)C1CCCCC1 (stereo unspecified) was read as CBFb RUNX1 block 5.7%.
For Cc1cc(Nc2ccccc2)nc(NCc2ccccc2)n1 the results were Rango release inh -17.8%, MBNL1-CUG inh 39.8µM*, ClpP mod -13.4%, Rango complex inh 5.6%, CBFb RUNX1 block -4.7%, MBNL1 TRFRET inconclusive, MBNL1 AlphaScrn 3.66µM* and Menin-MLL HTRF -11.7%.
